This is part of a sample that, as a whole, favours compounds with a hit. Of some 83,000 tested, about 20% had one in any assay.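 Results are percent growth after 48 hours of single-concentration exposure. 100 means growth as in untreated cells, lower positive values show inhibition; negative values down to -100 show cell death.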 Calls of active or inactive are those of the source. The calls were made as follows: active = growth percent below 10; inactive = the rest.
What was measured:
Test in all cases: NCI-60 one-dose screen, 48 h (100 = growth as untreated, 0 = no growth, -100 = all killed)
Conditions in all cases: 10 µM unless noted
[1] = tested on: NCI-H23 lung
[2] = tested on: NCI-H322M lung
[3] = tested on: HOP-62 NSCLC
[4] = tested on: NCI-H460 lung
[5] = tested on: HOP-92 NSCLC
[6] = tested on: NCI-H522 lung
[7] = tested on: A549/ATCC NSCLC
[8] = tested on: 786-0 renal
[9] = tested on: COLO 205 colon
[10] = tested on: DU-145 prostate
[11] = tested on: K-562 leukemia
[12] = tested on: MALME-3M melanoma
[13] = tested on: MDA-MB-231 breast
[14] = tested on: SF-268 CNS
[15] = tested on: SF-295 CNS
[16] = tested on: SF-539 CNS
[17] = tested on: UACC-257 melanoma
[18] = tested on: M14 melanoma
[19] = tested on: HCT-15 colon
[20] = tested on: RXF 393 renal

Measured: growth

CSc1nc2c(c(=O)n1C)N=C1c3ccccc3C(=O)C1C(c1ccccc1)N2 (centres undefined)
inactive: [1] 85% | [2] 95.1% | [3] 76.9% | [4] 76.2% | [5] 28.7% | [6] 103% | [7] 81.6% | [8] 91.9% | [9] 73.5% | [10] 81.9% | [11] 32.9% | [12] 42.6% | [13] 82.8% | [14] 81.7% | [16] 68% | [17] 102% | [18] 62.2% | [19] 62.4%
active: [15] -10.6%

CCc1ccc(CNCC(O)c2ccccc2)cc1 (centres undefined)
active: [9] 7.32%
inactive: [1] 69.1% | [2] 75.6% | [3] 76.6% | [4] 77% | [5] 12.7% | [6] 77.7% | [7] 73.8% | [8] 87.5% | [10] 79.7% | [11] 22% | [13] 47% | [20] 61.6% | [14] 90.1% | [16] 86.5% | [17] 93.1% | [18] 58.7% | [19] 43.9%

O=C(Nc1ccc(-c2nc3cc4ccccc4cc3[nH]2)cc1)c1cccc(Br)c1
inactive: [1] 54.1% | [2] 41.3% | [3] 49.9% | [5] 72.6% | [6] 16.3% | [7] 27% | [8] 17.6% | [9] 34.6% | [10] 46.4% | [11] 26.7% | [13] 69.2% | [20] 29% | [14] 37% | [16] 30.8% | [17] 42.3% | [18] 34.2% | [19] 22.3%
active: [4] 6.74% | [15] -36.3%

COC(=O)/C(=C\c1c(C)[nH]c2ccccc12)S(=O)(=O)c1ccccc1
active: [4] -7.04% | [10] -53.4% | [14] 2.87% | [16] -24.3%
inactive: [1] 18.6% | [2] 47.5% | [3] 29.8% | [5] 21.5% | [6] 31.9% | [7] 23.7% | [8] 48% | [9] 31.8% | [11] 14.4% | [12] 45.8% | [13] 90% | [15] 16.6% | [17] 29.4% | [18] 33.7% | [19] 23.8%

N#C/C(=C\c1c(-c2ccccc2)[nH]c2ccccc12)C(=O)c1ccccc1
inactive: [1] 47.9% | [2] 53.3% | [3] 43% | [4] 18.9% | [5] 77.5% | [6] 57.1% | [7] 50.2% | [8] 50.1% | [9] 25.6% | [10] 31.7% | [11] 21.6% | [12] 70.9% | [13] 71.3% | [14] 53.6% | [15] 37.1% | [16] 21.7% | [17] 61.6% | [18] 37.6% | [19] 42.1%

O=C(c1ccccc1)N(C(=S)NCCc1ccc(Cl)cc1)c1ccccc1
inactive: [1] 95.5% | [2] 103% | [3] 103% | [4] 107% | [5] 75.2% | [6] 92.5% | [7] 97.2% | [8] 92.4% | [9] 139% | [10] 79.7% | [11] 58.1% | [13] 112% | [14] 96.2% | [15] 113% | [16] 104% | [17] 95.8% | [18] 101% | [19] 86.2%

CSc1nc2c(c(=O)[nH]1)N=C1c3ccccc3C(=O)C1C(c1ccc(F)cc1)N2 (centres undefined)
inactive: [1] 83.7% | [2] 92.3% | [3] 63.6% | [4] 51.7% | [5] 58.3% | [6] 75.9% | [7] 56.3% | [8] 71.5% | [9] 53.4% | [10] 103% | [11] 62.8% | [12] 56.1% | [13] 93.3% | [14] 65.5% | [16] 68.7% | [17] 79.1% | [18] 43.4% | [19] 46.1%
active: [15] -29%

O=C(Nc1ccc(Cl)cc1)c1cc2ccccc2cc1OP(=O)(O)O
inactive: [2] 22.7% | [3] 32.3% | [4] 14.2% | [7] 16.4% | [8] 20.6% | [9] 98.9% | [10] 24.9% | [11] 27.1% | [13] 55.5% | [14] 32% | [16] 32.1% | [17] 15.7% | [18] 31.9% | [19] 23.2%
active: [1] -0.361% | [5] -24% | [6] 3.47% | [12] -16.3% | [15] -7.61%

Cn1c2c(c(=O)[nH]c1=O)NC1=C(C(=O)c3ccccc31)C1(C=C(O)c3ccccc31)N2 (centres undefined)
inactive: [1] 109% | [2] 113% | [3] 101% | [4] 111% | [5] 75.7% | [6] 99.9% | [7] 102% | [8] 97.7% | [9] 121% | [10] 89% | [11] 112% | [12] 124% | [13] 105% | [14] 103% | [15] 135% | [16] 107% | [17] 115% | [18] 96.8% | [19] 96.9%

N#CC(C#N)=Cc1c(-c2ccccc2)[nH]c2ccccc12
inactive: [1] 41% | [2] 61% | [3] 35.6% | [4] 16.9% | [5] 45.1% | [6] 50.2% | [7] 37.1% | [8] 40% | [9] 20.4% | [10] 15.7% | [11] 12.7% | [12] 81.3% | [13] 50.2% | [14] 44.6% | [15] 31.6% | [17] 52.3% | [18] 27.7% | [19] 35.3%
active: [16] -11.7%

Cc1ccc(S(=O)c2ccc([N+](=O)[O-])c3nonc23)cc1 (centres undefined)
active: [6] -60.1% | [9] -39.7%
inactive: [1] 102% | [2] 110% | [3] 112% | [4] 99.5% | [5] 109% | [7] 101% | [8] 102% | [10] 112% | [11] 38.9% | [12] 81.2% | [20] 111% | [14] 105% | [15] 119% | [16] 106% | [17] 100% | [18] 104% | [19] 66.5%

CC(=O)n1cc(-c2c[nH]c3ccccc23)c(-c2ccc(Cl)cc2)n1
inactive: [1] 76.2% | [2] 83.6% | [3] 66.3% | [4] 82.3% | [5] 79.7% | [6] 74.8% | [7] 93.7% | [8] 78.9% | [9] 92.4% | [10] 96.3% | [11] 94.3% | [12] 87.2% | [20] 80.6% | [14] 86.5% | [15] 75.3% | [16] 81.7% | [17] 103% | [18] 76.1% | [19] 80.9%

COc1ccc(-c2nsc3c2NC(=O)CC3c2ccc3c(c2)OCCO3)cc1 (centres undefined)
inactive: [1] 29% | [2] 74.8% | [3] 34.8% | [5] 66.1% | [7] 28.9% | [8] 28.3% | [11] 13.3% | [12] 59.9% | [14] 55.4% | [17] 76.2% | [18] 19.7% | [19] 14.6%
active: [4] 6.65% | [6] -15.2% | [9] -70.4% | [10] 5.37% | [20] 0.635% | [15] 0.403% | [16] -17%

O=C(Cc1ccccc1)NC(c1ccc(Cl)cc1)c1c(O)ccc2ccccc12 (centres undefined)
active: [1] 4.5% | [4] 5.44% | [5] -19.9% | [6] -8.23% | [7] 9.06% | [9] -38.6% | [11] 8.85% | [13] -15.7% | [20] -6.64% | [15] -36.4% | [17] -9.13%
inactive: [2] 15.4% | [3] 30.9% | [8] 26% | [10] 33.6% | [14] 29.2% | [16] 40% | [18] 16.3% | [19] 15.4%

COc1ccc(-c2nsc3c2NC(=O)CC3c2ccsc2)cc1 (centres undefined)
inactive: [1] 39.6% | [2] 42.4% | [3] 33.5% | [5] 71.9% | [6] 11.6% | [7] 27.4% | [8] 29.8% | [11] 13.3% | [12] 43.6% | [20] 18% | [14] 47.1% | [17] 77.3% | [18] 18% | [19] 13.8%
active: [4] 6.14% | [9] -77.3% | [10] -8.61% | [15] 2.29% | [16] -7.51%

Cc1ccc(Nc2nc(N)c3ccccc3n2)cc1Cl
inactive: [1] 53.8% | [2] 73.5% | [3] 89% | [4] 56.8% | [5] 54.3% | [6] 41% | [7] 48.1% | [8] 80.9% | [9] 54.5% | [10] 45.9% | [11] 51.3% | [13] 27.2% | [20] 80.4% | [14] 78.5% | [16] 81.5% | [17] 108% | [18] 80.3% | [19] 49.9%

COc1ccc(-n2c(C(O)c3ccccc3)n[nH]c2=S)cc1 (centres undefined)
inactive: [1] 101% | [2] 102% | [3] 92.5% | [4] 108% | [5] 83.6% | [6] 89.7% | [7] 102% | [8] 99.1% | [9] 110% | [10] 113% | [11] 99.3% | [12] 94.9% | [13] 92.2% | [14] 95.9% | [16] 101% | [17] 90.4% | [18] 90% | [19] 107%
